According to PubChem BioAssay (Tox21):
Records with an inconclusive call do not appear. The source made the active and inactive calls. Unless noted, the call rests on the fitted dose curve; in most records, active means well fitted curve in the direction sought with a large enough effect in the repeat runs; inconclusive means weak or mixed curves; inactive means flat fitted curve, though single readings scatter.

Columns and labels:
[1] = qHTS assay to test for compound auto fluorescence at 535 nm (green) in HEK293 cells (AID 720680)
[2] = qHTS assay to test for compound auto fluorescence at 460 nm (blue) in HEK293 cell free culture (AID 720681)
Method in brief: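 Blue fluorescence (Ex 405/Em 460 nm, triamterene-equivalent) was read immediately after pin transfer of compound or DMSO into medium (DMEM, 10% FBS) without cells.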

[3] = qHTS assay to test for compound auto fluorescence at 535 nm (green) in HEK293 cell free culture (AID 720682)
Method in brief: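 Green-channel intensity (Ex/Em 485/535 nm) was recorded from compound-treated wells containing only DMEM with 10% FBS. Fluorescein provided the equivalency standard.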

[4] = qHTS assay to test for compound auto fluorescence at 590 nm (red) in HEK293 cell free culture (AID 720683)
Method in brief: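 Red-channel autofluorescence of compounds in culture medium (DMEM, 10% FBS), no cells, measured at 540/590 nm. Rose Bengal sodium is the reference fluorophore for equivalence.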

[5] = qHTS assay to test for compound auto fluorescence at 590 nm (red) in HepG2 cell free culture (AID 720684)
Method in brief: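 No cells present: MEM + 10% FBS only. Compound pinned in, red label read (540/590 nm). Activity = fluorescence equivalent to Rose Bengal sodium.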

[6] = qHTS assay to test for compound auto fluorescence at 460 nm (blue) in HepG2 cell free culture (AID 720685)
Method in brief: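 Cell-free plates of MEM plus 10% FBS received 23 nL compound or DMSO vehicle; blue-channel (405/460 nm) intensity scored against triamterene as reference fluorophore.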

[7] = qHTS assay to test for compound auto fluorescence at 460 nm (blue) in HepG2 cells (AID 720687)
Method in brief: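 Blue-channel autofluorescence (Ex/Em 405/460 nm, triamterene-equivalent) was measured after 1 hr compound exposure at 37 C, 5% CO2. Cells were HepG2, plated overnight at 37 C in MEM plus 10% FBS.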

[8] = qHTS assay to test for compound auto fluorescence at 535 nm (green) in HepG2 cell free culture (AID 720686)
[9] = biological target: Glucocorticoid receptor (Homo sapiens) (UniProt P04150); test: qHTS assay to identify small molecule agonists of the glucocorticoid receptor (GR) signaling pathway (AID 720691; active means well fitted activation curve with a large enough effect in the signal ratio in the repeat runs, not every such curve was filed as active; the % refers to the signal ratio)
Method in brief: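 HeLa GR-bla reporter line; cells pre-incubated 4 h, compound in DMSO 18 h at 37 C; LiveBLAzer B/G FRET substrate 2 h RT; fluorescence intensity read-out.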

[10] = biological target: Glucocorticoid receptor (Homo sapiens) (UniProt P04150); test: qHTS assay to identify small molecule antagonists of the glucocorticoid receptor (GR) signaling pathway (AID 720692; active means well fitted inhibition curve with a large enough effect in the signal ratio in the repeat runs, not every such curve was filed as active; the % refers to the signal ratio)
Method in brief: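 Read-out: beta-lactamase FRET substrate fluorescence, 2 h at room temperature, in HeLa cells stably carrying a GRE-driven bla reporter. Compounds were co-incubated with 5 nM dexamethasone agonist (final) for 18 h at 37 C.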
On the % scale 0 is the no-effect control and ±100 the full control effect.

Sequence of Glucocorticoid receptor (Homo sapiens) (P04150 whole entry, looked up): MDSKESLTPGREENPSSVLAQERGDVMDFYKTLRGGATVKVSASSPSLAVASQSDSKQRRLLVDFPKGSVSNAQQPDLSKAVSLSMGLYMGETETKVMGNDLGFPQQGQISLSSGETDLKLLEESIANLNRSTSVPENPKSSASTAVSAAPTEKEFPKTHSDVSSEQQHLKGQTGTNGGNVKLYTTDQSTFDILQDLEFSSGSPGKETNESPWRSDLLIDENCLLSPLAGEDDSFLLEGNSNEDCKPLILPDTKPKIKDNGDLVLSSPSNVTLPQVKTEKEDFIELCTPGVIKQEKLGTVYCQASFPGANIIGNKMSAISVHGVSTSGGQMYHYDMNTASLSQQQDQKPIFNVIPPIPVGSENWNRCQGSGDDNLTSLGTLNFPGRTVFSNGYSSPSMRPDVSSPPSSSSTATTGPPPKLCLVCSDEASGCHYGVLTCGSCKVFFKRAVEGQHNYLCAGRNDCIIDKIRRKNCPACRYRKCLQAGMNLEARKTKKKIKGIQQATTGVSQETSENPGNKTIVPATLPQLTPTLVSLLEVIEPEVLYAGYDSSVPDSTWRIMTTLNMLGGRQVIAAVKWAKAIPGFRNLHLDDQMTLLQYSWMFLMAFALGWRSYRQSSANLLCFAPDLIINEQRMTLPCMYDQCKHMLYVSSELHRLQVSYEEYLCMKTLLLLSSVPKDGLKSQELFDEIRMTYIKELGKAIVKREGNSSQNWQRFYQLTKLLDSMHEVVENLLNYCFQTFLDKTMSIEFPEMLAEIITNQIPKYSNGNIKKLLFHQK

CC1(C)SC(C)(C)SC(C)(C)S1
inactive: outcome [1] | Potency [2] | outcome [3] | outcome [4] | outcome [5] | Potency [6] | Potency [7]

CCOC(=O)Cn1c(=O)sc2cccc(Cl)c21
inactive: outcome [1] | Potency [2] | outcome [3] | outcome [4] | outcome [5] | Potency [6] | outcome [8] | Potency [9]

CO[Si](CCCNCCC[Si](OC)(OC)OC)(OC)OC
inactive: outcome [1] | Potency [2] | outcome [3] | outcome [4] | outcome [5] | Potency [6] | Potency [7] | Potency [9] | Potency [10]

COC(=O)c1ccc(C(=O)OC)c(C(=O)OC)c1
inactive: outcome [1] | Potency [2] | outcome [3] | outcome [4] | outcome [5] | Potency [6] | Potency [7] | Potency [9]

NS(=O)(=O)c1cc2c(cc1Cl)NC(CSCc1ccccc1)=NS2(=O)=O
inactive: fluorescence, % of fluorescein [1] -0.0376% [at 18.6 µM] | fluorescence, % of fluorescent control [2] -0.0458% [at 18.6 µM] | activity change [3] -0.222% [at 18.6 µM] | fluorescence, % of fluorescent control [4] 0.107% [at 18.6 µM] | fluorescence, % of Rose Bengal [5] 0.12% [at 18.6 µM] | fluorescence, % of fluorescent control [6] -0.0404% [at 18.6 µM] | fluorescence, % of fluorescent control [7] 0.19% [at 18.6 µM] | Potency [9]

CC1=CC(C)C(C=O)C(C)C1 (configuration not stated)
inactive: outcome [1] | Potency [2] | outcome [3] | outcome [4] | outcome [5] | Potency [6] | outcome [8] | Potency [10]

C1=C\CC/C=C\CC/C=C\CC/1
inactive: outcome [1] | Potency [2] | outcome [3] | outcome [4] | outcome [5] | Potency [6] | outcome [8] | Potency [9]

CCN1CCCC1CNC(=O)c1cc(S(N)(=O)=O)ccc1OC (configuration not stated)
inactive: outcome [1] | Potency [2] | outcome [3] | outcome [4] | outcome [5] | Potency [6] | Potency [7] | Potency [9]

O=C1OC(=O)c2cc([N+](=O)[O-])ccc21
inactive: outcome [1] | Potency [2] | outcome [3] | outcome [4] | outcome [5] | Potency [6] | Potency [7] | Potency [9] | Potency [10]

CC(C)[C@H](N)C(=O)OCCOCn1cnc2c(=O)[nH]c(N)nc21
inactive: outcome [1] | Potency [2] | outcome [3] | outcome [4] | outcome [5] | Potency [6] | outcome [8] | Potency [9]

COC[C@H](c1ccc(C(F)(F)F)cc1)N1CCN(C2(C)CCN(C(=O)c3c(C)ncnc3C)CC2)C[C@H]1C
inactive: outcome [1] | Potency [2] | outcome [3] | outcome [4] | outcome [5] | Potency [6] | Potency [7] | Potency [9] | Potency [10]

COCCOC(=O)CC#N
inactive: outcome [1] | Potency [2] | outcome [3] | outcome [4] | outcome [5] | Potency [6] | outcome [8] | Potency [9]

C=C(C)[C@@H]1CCC2=CC(=O)C[C@@H](C)[C@]2(C)C1
inactive: outcome [1] | Potency [2] | outcome [3] | outcome [4] | outcome [5] | Potency [6] | Potency [7]

NS(=O)(=O)c1cc(C2(O)NC(=O)c3ccccc32)ccc1Cl (configuration not stated)
inactive: fluorescence, % of fluorescein [1] 0.0145% [at 18.6 µM] | fluorescence, % of fluorescent control [2] -0.0547% [at 18.6 µM] | activity change [3] 0.0635% [at 18.6 µM] | fluorescence, % of fluorescent control [4] 0.411% [at 18.6 µM] | fluorescence, % of Rose Bengal [5] 0.348% [at 18.6 µM] | fluorescence, % of fluorescent control [6] 0.0381% [at 18.6 µM] | fluorescence, % of fluorescein control [8] 0.0502% [at 18.6 µM] | Potency [9] | Potency [10]

CC(C)(O)Cc1ccccc1
inactive: outcome [1] | Potency [2] | outcome [3] | outcome [4] | outcome [5] | Potency [6] | Potency [7]

CC(C)(C)C(=O)/C=C/c1ccc(Cl)cc1
inactive: outcome [1] | Potency [2] | outcome [3] | outcome [4] | outcome [5] | Potency [6] | Potency [7] | Potency [9]

Nc1nc(F)nc2c1ncn2[C@@H]1O[C@H](CO)[C@@H](O)[C@@H]1O
inactive: outcome [1] | Potency [2] | outcome [3] | outcome [4] | outcome [5] | Potency [6] | outcome [8] | Potency [9] | Potency [10]

C=CCOCC(O)CS(=O)(=O)O (configuration not stated)
inactive: outcome [1] | Potency [2] | outcome [3] | outcome [4] | outcome [5] | Potency [6] | Potency [7]

C1C2OC2C2C1C1CC2C2OC12 (configuration not stated)
inactive: outcome [1] | Potency [2] | outcome [3] | outcome [4] | outcome [5] | Potency [6] | Potency [7]

CCCC(C)C(=O)O (configuration not stated)
inactive: outcome [1] | Potency [2] | outcome [3] | outcome [4] | outcome [5] | Potency [6] | Potency [7]

CCCCN(CCO)CCO
inactive: outcome [1] | Potency [2] | outcome [3] | outcome [4] | outcome [5] | Potency [6] | Potency [7] | Potency [9] | Potency [10]

C=C(C)C(=O)OCCC(C)OC(=O)C(=C)C (configuration not stated)
inactive: outcome [1] | Potency [2] | outcome [3] | outcome [4] | outcome [5] | Potency [6] | outcome [8] | Potency [10]

O=Cc1ccccc1[N+](=O)[O-]
inactive: outcome [1] | outcome [3] | outcome [4] | outcome [5] | Potency [6] | outcome [8] | Potency [9]

CSc1ccc(C=O)cc1
inactive: outcome [1] | outcome [3] | outcome [5] | Potency [6] | outcome [8] | Potency [7] | Potency [9]

CCCCC1CCCCC(=O)O1 (configuration not stated)
inactive: outcome [1] | outcome [3] | outcome [4] | outcome [5] | Potency [6] | Potency [7]

CO
inactive: outcome [1] | outcome [3] | outcome [5] | Potency [6] | outcome [8] | Potency [7]

Nc1ccn(C2CO[C@H](CO)O2)c(=O)n1 (some centres not stated)
inactive: outcome [1] | outcome [3] | outcome [4] | outcome [5] | Potency [6] | outcome [8] | Potency [7]

O=C(O)c1ccccc1-c1ccc(C(F)(F)F)cc1
inactive: outcome [1] | outcome [3] | outcome [5] | Potency [6] | outcome [8] | Potency [7] | Potency [9] | Potency [10]
